Assay outcomes deposited in PubChem by National Center for Advancing Translational Sciences (NCATS).
VP16 counter – Gal4-VP16 reporter inhibition counter-screen. Drosophila S2 Gal4-VP16 UAS-luciferase, luminescence, 20 h. Potency, µM (series often up to 53.6 µM), actives largely listed as inhibitors. 310,000 tested, 3.5% active. AID 2546;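 note: Gal4-VP16 expression switched on by copper sulfate through the metallothionein promoter; nearly all actives have a fitted effect of over 50% in size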
RORg inh – inhibitors of mouse ROR gamma transcriptional activity | P51450 | Drosophila S2 Gal4-RORgamma UAS-luciferase reporter, 20 h | Potency, µM (highest dose often 53.6 µM), hits mostly inhibitors | 310,000 tested, 5.4% active | AID 2551; note: nearly all actives have a fitted effect of over 60% in size
Target sequence (P51450 whole entry, looked up, the tested form may be a part): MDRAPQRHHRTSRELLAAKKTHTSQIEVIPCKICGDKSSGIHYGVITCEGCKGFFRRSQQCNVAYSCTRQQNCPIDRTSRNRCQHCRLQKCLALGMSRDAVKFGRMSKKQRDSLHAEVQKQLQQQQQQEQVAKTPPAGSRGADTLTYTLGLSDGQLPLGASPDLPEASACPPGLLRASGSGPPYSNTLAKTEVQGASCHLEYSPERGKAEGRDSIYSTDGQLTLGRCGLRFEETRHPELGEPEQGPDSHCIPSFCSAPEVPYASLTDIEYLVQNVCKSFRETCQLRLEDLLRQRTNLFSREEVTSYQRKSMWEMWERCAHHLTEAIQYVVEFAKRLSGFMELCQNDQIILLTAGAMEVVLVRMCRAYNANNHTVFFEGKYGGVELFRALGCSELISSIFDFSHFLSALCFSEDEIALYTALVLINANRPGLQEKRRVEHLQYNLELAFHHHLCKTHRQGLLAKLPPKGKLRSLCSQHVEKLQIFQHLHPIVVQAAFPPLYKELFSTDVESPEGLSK
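Luciferase reporter read in Schneider cells carrying Gal4-RORγ (mouse) and UAS-Photinus luciferase; cells given compound 1 h before 700 uM copper sulfate induction, then incubated 20 h at ambient temperature.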
KB-V1 cytotox – KB-V1 MDR subline cytotoxicity; Potency, µM (titrated, usually from 46.1 µM), hits mostly cytotoxic; 400,000 tested, 3.4% active; KB-V1 MDR cells viability, CellTiter-Glo, 72 h; note: nearly all actives have a fitted effect of over 60% in size
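Compound-treated KB-V1 multidrug-resistant cells, 72 h, 37 degrees C; viability by CellTiter-Glo. Fitted qHTS curves give the values.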
KB-3-1 cytotox – kills parental KB-3-1 adenocarcinoma cells; 400,000 tested, 1.4% active; KB-3-1 viability, CellTiter-Glo ATP luminescence, 72 h; Potency, µM (top dose mostly 46.1 µM), usual class: cytotoxic; note: nearly all actives have a fitted effect of over 60% in size
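Cells are dispensed, compounds pinned in, plates held at 37 °C for 72 h, then CellTiter-Glo is added and luminescence read after 10 minutes. Cell line: parental KB-3-1 in phenol-red-free DMEM, 10% FBS.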
MCF10A rereplic – induces DNA re-replication in MCF 10a normal breast cells; Potency, µM (highest dose often 46.1 µM), actives largely listed as activators; AID 624296; 350,000 tested, 2.9% active; MCF 10A DNA re-replication, Hoechst nuclear intensity, 48 h; note: nearly all actives have a fitted effect of over 50% in size
SW480 rereplic – induces DNA re-replication in SW480 colon adenocarcinoma cells; Potency, µM (highest dose often 46.1 µM), most hits filed as activators; SW480 DNA re-replication, Hoechst DNA content imaging, 48 h; AID 624297; 340,000 tested, 1.8% active; note: nearly all actives have a fitted effect of over 55% in size
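First, 250 cells per well were seeded. Next, compound or vehicle (23 nL) was pinned in, plates sat 48 hr at 37 C. Finally Hoechst was added for 40 min before fluorescence scanning.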
Numbers stand for hits; [ ] = dose if it differs, or a comment. Most compounds without a hit are left out; they make up all but 10% or so of the library. Calls come from the whole dose curve; as a rule, active = well fitted curve in the direction sought with a large enough effect; inconclusive = small, poorly fitted or top-dose-only effect, or another doubt; inactive = no such curve, though single readings can be large; an effect the other way counts as inactive or inconclusive.

Screening CCOC(=O)C1(S(=O)(=O)c2ccc(Cl)cc2)CCN(Cc2ccc(Cl)cc2)CC1 returned VP16 counter inactive, RORg inh inactive, KB-V1 cytotox 8.2µM, KB-3-1 cytotox inconclusive, MCF10A rereplic inactive and SW480 rereplic inconclusive.
For CCOc1ccc(NC(=O)CC2C(=O)N(c3ccc(C)cc3)C(=O)N2C2CCCCC2)cc1 (stereo not given) the results were KB-V1 cytotox inactive and KB-3-1 cytotox inactive.
`Cc1ccccc1CN(CC(=O)Nc1cccc([N+](=O)[O-])c1)S(=O)(=O)c1ccc(Cl)cc1` gave VP16 counter inconclusive, RORg inh inconclusive, KB-V1 cytotox 5.8µM, KB-3-1 cytotox inactive, MCF10A rereplic inactive and SW480 rereplic inconclusive.
Screening COc1ccc(-c2cc(C(C)=O)c(C)n2CCC(=O)Nc2ccc(C)c(Cl)c2)cc1 returned KB-V1 cytotox inactive and KB-3-1 cytotox inactive.
For COc1cc(NC(=O)c2ccc(C)cc2C)ccc1NC(=O)c1cc2ccccc2o1 the results were VP16 counter inconclusive, RORg inh 1.6µM, KB-V1 cytotox inactive, KB-3-1 cytotox inconclusive, MCF10A rereplic 9.2µM and SW480 rereplic inconclusive.
Screening COc1cccc(-c2nccc(NCCc3c[nH]c4ccc(OC)cc34)n2)c1 returned VP16 counter inactive and RORg inh inconclusive.
For Cc1ccc(CNC(=O)C(C)n2ccc3cc(S(=O)(=O)N4CCCC4)ccc32)cc1 (stereo not given) the results were KB-V1 cytotox inactive and KB-3-1 cytotox inactive.
CCOc1ccc2nc(SCC(=O)NC3CCCCC3)[nH]c2c1 was read as VP16 counter inactive, RORg inh inactive, KB-V1 cytotox 16µM, KB-3-1 cytotox inactive, MCF10A rereplic inactive and SW480 rereplic inactive.
`CCOc1ccc(NC(=O)C2CCN(c3nnc(C)c4c(C)n(-c5ccccc5)nc34)CC2)cc1` gave KB-V1 cytotox inactive and KB-3-1 cytotox inactive.
`COc1ccc(NC(=O)c2c(NC(=O)C(F)(F)F)sc3c2CCCCC3)cc1` gave KB-V1 cytotox inactive and KB-3-1 cytotox inactive.
`Cn1c(-c2ccc(Cl)cc2)ccc(C#N)c1=O` gave VP16 counter inactive, RORg inh inactive, KB-V1 cytotox 5.8µM, KB-3-1 cytotox inconclusive, MCF10A rereplic inactive[0.0737 µM] and SW480 rereplic inactive.
Oc1ccc(NCc2ccccc2OCc2ccccc2)cc1 was read as VP16 counter inconclusive, RORg inh inconclusive, KB-V1 cytotox inactive, KB-3-1 cytotox inactive, MCF10A rereplic 23.1µM and SW480 rereplic 14.6µM.
CCOc1ccc(-n2ccnc2SCC(=O)Nc2nnc(C)s2)cc1 was read as VP16 counter inactive, RORg inh inactive, KB-V1 cytotox inactive, KB-3-1 cytotox inactive, MCF10A rereplic inactive and SW480 rereplic inactive.
`CCCN(CCC)C(=S)NC(=O)c1ccc(Cl)cc1Cl` gave VP16 counter 0.891µM, RORg inh 0.282µM, KB-V1 cytotox inconclusive, KB-3-1 cytotox inactive, MCF10A rereplic inconclusive and SW480 rereplic inconclusive.
CC1CCN(c2nn3c(=O)c(C(=O)NCCc4ccc(Cl)cc4)cnc3s2)CC1 was read as KB-V1 cytotox inactive and KB-3-1 cytotox inactive.
`Cc1scc(C(=O)NNC(=S)NCC2CCCO2)c1-c1ccccc1` (stereo not given) gave VP16 counter inactive, RORg inh 7.9µM, KB-V1 cytotox inconclusive, KB-3-1 cytotox inactive, MCF10A rereplic inactive and SW480 rereplic inactive.
Screening CC1CC(C)CN(c2nc3c(c(=O)[nH]c(=O)n3C)n2CCCSc2nc3ccccc3s2)C1 (stereo not given) returned KB-V1 cytotox 4.1µM, KB-3-1 cytotox inactive, MCF10A rereplic inactive and SW480 rereplic inactive.
O=C1/C(=C\c2cccnc2)SC(=S)N1C1CCS(=O)(=O)C1 (stereo not given) was read as VP16 counter inconclusive, RORg inh 6.3µM, KB-V1 cytotox inactive, KB-3-1 cytotox inconclusive, MCF10A rereplic 15µM and SW480 rereplic inconclusive.
For COc1cccc(C(=O)Nc2nnc(-c3ccc(F)cc3)o2)c1 the results were VP16 counter 1.8µM, RORg inh 5µM, KB-V1 cytotox inconclusive, KB-3-1 cytotox inconclusive, MCF10A rereplic inactive and SW480 rereplic inactive.
Screening O=C(C[n+]1ccncc1)c1cccc2ccccc12 returned KB-V1 cytotox inconclusive and KB-3-1 cytotox inactive.
For CC(C)CCn1c(Oc2ccccc2F)nc2c1c(=O)n(C)c(=O)n2C the results were KB-V1 cytotox inactive and KB-3-1 cytotox inactive.
`Cn1c(Cc2cccc3ccccc23)nnc1SCC(=O)N1CCN(c2ccccc2)CC1` gave VP16 counter inactive, RORg inh inactive, KB-V1 cytotox 15µM, KB-3-1 cytotox inactive, MCF10A rereplic inactive and SW480 rereplic inactive.
`COc1ccccc1-n1nc(-c2ccccc2)c2cnc3cc(C(F)(F)F)ccc3c21` gave KB-V1 cytotox inactive and KB-3-1 cytotox inactive.
For O=C(Cc1ccc(S(=O)(=O)N2CCOCC2)s1)Nc1cc(C(F)(F)F)ccc1N1CCCC1 the results were KB-V1 cytotox inactive, KB-3-1 cytotox inactive, MCF10A rereplic inactive and SW480 rereplic inconclusive.
COc1ccc2cc(/C=C/C(=O)N3CCN(CC(=O)N4CCCCCC4)CC3)ccc2c1 was read as VP16 counter inactive, RORg inh inconclusive, KB-V1 cytotox 15µM, KB-3-1 cytotox inactive, MCF10A rereplic inactive and SW480 rereplic inactive.
